In all, about 18,000 sequences were measured (“log2 normalized intensity”: median about 0.39, highest 2% from about 6.6 on). For the sample, the highest values were picked, then their nearest neighbours and some sequences at random.

In the assay the target is T1, HNF4alpha2 (COS-7 nuclear extract) (Homo sapiens, UniProt P41235 1-474).
T1 sequence: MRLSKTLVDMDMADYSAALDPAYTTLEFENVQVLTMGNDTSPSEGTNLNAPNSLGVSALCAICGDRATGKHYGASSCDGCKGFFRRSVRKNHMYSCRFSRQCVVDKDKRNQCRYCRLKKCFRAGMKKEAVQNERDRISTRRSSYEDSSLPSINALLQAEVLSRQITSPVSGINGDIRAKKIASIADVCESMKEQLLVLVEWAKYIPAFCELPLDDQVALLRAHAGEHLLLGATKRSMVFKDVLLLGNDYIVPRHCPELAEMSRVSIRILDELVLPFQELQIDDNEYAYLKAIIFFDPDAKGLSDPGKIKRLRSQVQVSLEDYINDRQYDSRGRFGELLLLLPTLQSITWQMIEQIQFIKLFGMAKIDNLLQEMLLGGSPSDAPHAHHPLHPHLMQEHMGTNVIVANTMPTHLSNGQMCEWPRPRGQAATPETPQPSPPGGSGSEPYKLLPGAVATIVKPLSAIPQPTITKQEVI
Kind of assay: protein-binding microarray; COS-7 nuclear extract on double-stranded Agilent 4x180k PBM; binding buffer, salt, pH and temperature not given in the material; high values mean tight binding. The settings on record: chain copies: 2; label: 3' end of strand 1 on the slide; dsDNA, one strand shown. Summed up: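 Double-stranded oligonucleotides of ~60 nt, representing ~44,000 test sequences in quadruplicate, made up a custom Agilent SurePrint G3 4x180k array. Nuclear extracts from COS-7 cells transiently transfected by CaPO4 with a human HNF4α isoform expression vector were applied, and bound HNF4α was imaged at 2-µm resolution on an Agilent G2565CA scanner. Binding signal refers to the background-corrected, normalized gProcessedSignal output of Agilent software.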
Consider “TCCAGGCTTGTCCTTTTGACCACAGTTATCGCCTAGGGAGATTAGAGTATCGGTCGA”, for which the binding signal is 2.33 log2 normalized intensity.
Regarding “ATTAACTAACCTTTGAACCAGATGGCCCTCGCCTAGGGAGATTAGAGTATCGGTCGA”, the binding signal was 3.62 log2 normalized intensity.
Turning to “TCAAATATTTGGATAATGTGCCCTTTGTACGCCTAGGGAGATTAGAGTATCGGTCGA”, the binding signal was found to be 6.6 log2 normalized intensity.
Take “TTGAGCTGGATGACCTTTGTCCTGGCACAAGCCTAGGGAGATTAGAGTATCGGTCGA”: the binding signal worked out at 7.13 log2 normalized intensity.
With “CCCCTTCTTAACATCAGAAGTTGGACTTTGGCCTAGGGAGATTAGAGTATCGGTCGA”, the binding signal turned out to be 7.59 log2 normalized intensity.
Consider “CCCACAGAGGGGGTTTGTTTTTTGCCCTTTGCCTAGGGAGATTAGAGTATCGGTCGA”, for which the binding signal came out at 4.6 log2 normalized intensity.
In the case of “CTTCTTTGCTTAAGCATAGCAAAAGTGACCGCCTAGGGAGATTAGAGTATCGGTCGA” it was 2.7 log2 normalized intensity; in that of “TCTTTGTTCAGAGGGCATGTTGAGTGGAATGCCTAGGGAGATTAGAGTATCGGTCGA”, 2.13 log2 normalized intensity; in that of “TTTCTCCTCTCTGGGCTTCCATTGTGATTCGCCTAGGGAGATTAGAGTATCGGTCGA”, 1.02 log2 normalized intensity.
As to “CAAAGGGTCAAGTTCAGATCCTGGCCATGCGCCTAGGGAGATTAGAGTATCGGTCGA”, the binding signal stood at 0.748 log2 normalized intensity.
Turning to “CTACAGGGTATGAATTTAACCTTTGCTCTCGCCTAGGGAGATTAGAGTATCGGTCGA”, the binding signal is 6.87 log2 normalized intensity.
Under “CCTTGCACTATTGACCCAGTGAAACAACACGCCTAGGGAGATTAGAGTATCGGTCGA” stands 1.65 log2 normalized intensity.
Under “GTAAACTCCCTTTGATGCGGTCAGAGTTCAGCCTAGGGAGATTAGAGTATCGGTCGA” stands 3.08 log2 normalized intensity.
Take “CTAGTGTACAGGTGACCTTTGGAATGAACCGCCTAGGGAGATTAGAGTATCGGTCGA”: the binding signal was found to be 7.14 log2 normalized intensity.
In the case of “CATTGACTTTGCCTTTTGGCTAAAGTCCAAGCCTAGGGAGATTAGAGTATCGGTCGA”, the binding signal was determined as 4.16 log2 normalized intensity.
“TACTTTGGACTGGGGACCTGGTCTGAGATAGCCTAGGGAGATTAGAGTATCGGTCGA”: the binding signal worked out at 1.75 log2 normalized intensity.
In the case of “TGCTTATCAGTGTACCTGTCCCTACTCAATGCCTAGGGAGATTAGAGTATCGGTCGA” it was 0.371 log2 normalized intensity; in that of “TCCCCACCCCCAACTTCCCCAACCCTTGCAGCCTAGGGAGATTAGAGTATCGGTCGA”, 6.3 log2 normalized intensity; in that of “TTTGGACTTTGGACTTGGGACTTTCGAGTTGCCTAGGGAGATTAGAGTATCGGTCGA”, 7.8 log2 normalized intensity.
Under “CTGGAGTCCAAAGGTCAGCAAGCCTGGAGTGCCTAGGGAGATTAGAGTATCGGTCGA” stands 6.88 log2 normalized intensity; under “ATCTTGGGTTAGGCCTTTAGAGGATTTACTGCCTAGGGAGATTAGAGTATCGGTCGA”, -0.708 log2 normalized intensity.
Under “ATTCTCACCACTAGGAAACTGACCTTTGCTGCCTAGGGAGATTAGAGTATCGGTCGA” stands 5.16 log2 normalized intensity; under “GGTTGCCCTAGTGACTCTAGGAACCTTTCTGCCTAGGGAGATTAGAGTATCGGTCGA”, -0.0376 log2 normalized intensity; under “CCAGGCTGATTTAGCTATTTGACCTTCGGCGCCTAGGGAGATTAGAGTATCGGTCGA”, 4.92 log2 normalized intensity.
Take “GGAGGAGCTGTTTGACATCCAAAGTTTCCTGCCTAGGGAGATTAGAGTATCGGTCGA”: the binding signal was 0.813 log2 normalized intensity.
In the case of “TGAACTTTGAACACCTCTTCTTTCTTCTCTGCCTAGGGAGATTAGAGTATCGGTCGA” it was 3.92 log2 normalized intensity; in that of “TTTGGAGTTTGACCTGGAGCCAGGGCCTTTGCCTAGGGAGATTAGAGTATCGGTCGA”, 3.11 log2 normalized intensity.
Under “ACCAGACTACCTCTTTAGGCTGGACTCTGAGCCTAGGGAGATTAGAGTATCGGTCGA” stands 3.96 log2 normalized intensity; under “TCAGGCACAGCTCGACCTTTGACCTTCGGCGCCTAGGGAGATTAGAGTATCGGTCGA”, 10.2 log2 normalized intensity.
Under “TCTGCAAACACCCCTCCCCCACACAGACAAGCCTAGGGAGATTAGAGTATCGGTCGA” stands 5.01 log2 normalized intensity; under “ATGCCGGCGTGACCCCCACTGCCTGCCTGCGCCTAGGGAGATTAGAGTATCGGTCGA”, 3.81 log2 normalized intensity; under “GAAAAAGCTGACGCCCCACCCCCTCCACCCGCCTAGGGAGATTAGAGTATCGGTCGA”, 6.44 log2 normalized intensity.
Regarding “TTCCAGGGATGTTTGGCAGCTGAGGATTGTGCCTAGGGAGATTAGAGTATCGGTCGA”, the binding signal stood at 1.61 log2 normalized intensity.
Under “AAGGGTCAAGGGTCATTTGTTTTTACAGACGCCTAGGGAGATTAGAGTATCGGTCGA” stands 6.27 log2 normalized intensity.
Under “GAGGCTGCTCTCTGTCCCTGCACCCTACCCGCCTAGGGAGATTAGAGTATCGGTCGA” stands 1.6 log2 normalized intensity.
Under “GGGGAGGTCAACCAGGGAAATTACCCTCTAGCCTAGGGAGATTAGAGTATCGGTCGA” stands -0.241 log2 normalized intensity; under “CCATAGCGAAGCCGGCGGCGGAATGCTTGTGCCTAGGGAGATTAGAGTATCGGTCGA”, -0.837 log2 normalized intensity.
“AGCAGATGGCCAGCCTTTGGACTTTGAACTGCCTAGGGAGATTAGAGTATCGGTCGA”: the binding signal came to 10.7 log2 normalized intensity.
Under “CTAGGCAATCCCATGACCTTTGTACTAATGGCCTAGGGAGATTAGAGTATCGGTCGA” stands 7.57 log2 normalized intensity.
In the case of “AACATGGACTTTGTTGTTTGCCTCTGAAAAGCCTAGGGAGATTAGAGTATCGGTCGA” it was 2.31 log2 normalized intensity; in that of “AACTTCTTATCACTTGGTGGACATGGTTCAGCCTAGGGAGATTAGAGTATCGGTCGA”, 2.02 log2 normalized intensity.
Under “CTCTTTTCTTTGTACCGTATTTCAGACCACGCCTAGGGAGATTAGAGTATCGGTCGA” stands 2.19 log2 normalized intensity; under “TCTATCTGTATTCTGAAGCCCTACAGCCCAGCCTAGGGAGATTAGAGTATCGGTCGA”, -0.864 log2 normalized intensity.
In the case of “CTGTGTCATCTGAACTCTGACCAACGCCTCGCCTAGGGAGATTAGAGTATCGGTCGA”, the binding signal is 2.73 log2 normalized intensity.
In the case of “TTGAAGCTCCAAGATAGGAATGTACATAATGCCTAGGGAGATTAGAGTATCGGTCGA” it was 1.11 log2 normalized intensity; in that of “AATTTTTTTTTCTTATCTCACTGGATGTGTGCCTAGGGAGATTAGAGTATCGGTCGA”, 2.22 log2 normalized intensity; in that of “ACAGGGCTTGGGGTGGGGTTGGAGTCCAGAGCCTAGGGAGATTAGAGTATCGGTCGA”, 1.25 log2 normalized intensity.
“TTAAATCCTATCCTAGGGTTAAAGTCTACAGCCTAGGGAGATTAGAGTATCGGTCGA”: the binding signal is 4.31 log2 normalized intensity.

Values taken from PMC10726135, “HNF4α isoforms regulate the circadian balance between carbohydrate and lipid metabolism in the liver”.
